# Hits are enriched below; roughly 2.8% of the tested compounds scored in any of these assays.
# Pol kappa inh-1: blocks human DNA polymerase kappa activity | 0.53% of 400,000 active | Potency, µM (doses to about 107 µM), inactives show at the top dose activity, negative = inhibition, hits mostly inhibitors | purified Pol kappa, fluorescent DNA synthesis assay, 10 min | AID 588579 | Q9UBT6; further: potency means the concentration at half of the fitted maximal effect; on the % scale 0 is the no-effect control and ±100 the full control effect
#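 10 nM Pol kappa was preincubated with compounds for 15 min at room temperature. Reaction started with 50 nM (final) substrate. Fluorescence read kinetically at 0 and 10 min.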
# PI5P4K alpha inh: inhibitors of human PI5P4K alpha. P48426. PI5P4Kalpha enzyme, ADP-Glo luminescence, 60 min; active compounds read low. max response, %. 1.2% of 330,000 active. AID 652105; active means max response of -50% or lower; inconclusive means between -30% and -50%; inactive means -30% or higher; further: value at the top dose of about 77 µM; on the % scale 0 is the no-effect control and ±100 the full control effect
#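 ADP-Glo luminescence end-point after a 60 min room-temperature kinase reaction. PI5P4Kalpha and substrate in HEPES pH 7.4 buffer with EGTA, 0.1% CHAPS and 5% DMSO; ATP at 5 microM final.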
# POLI inh: DNA polymerase iota (human) inhibition | AID 588590 | Potency, µM (top dose mostly 115 µM), for inactives: at the highest dose activity, negative = inhibition, hits mostly inhibitors | 1% of 390,000 active | Pol iota fluorescent replication assay, 10 min; further: potency means the concentration at half of the fitted maximal effect
#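 Fluorescent replication assay read twice, at 0 min and 10 min after adding 50 nM (final) substrate. Enzyme (10 nM) and compounds were first incubated 15 min at room temperature; enzyme-free buffer wells were negative controls.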
# WRN helicase inh-1: inhibitors of human WRN helicase; Q14191; WRN helicase unwinding, fluorescent forked duplex, kinetic; Potency, µM (titrated, usually from 114 µM), for the others: at the top dose activity change, negative = inhibition, hits mostly inhibitors; 0.46% of 360,000 active; further: potency means the concentration at half of the fitted maximal effect; on the % scale 0 is the no-effect control and ±100 the full control effect; nearly all actives have a fitted effect of over 55% in size
#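 WRN at 20 nM final was preincubated with compound for 15 min at room temperature; reaction started with 100 nM forked duplex oligonucleotide carrying fluorophore and quencher plus 2 mM ATP (final). Unwinding followed kinetically by red fluorescence (ex 525/em 598 nm).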
# Pol eta inh-1: DNA polymerase eta (human) inhibition; Q9Y253; recombinant Pol eta, fluorescent DNA replication assay; Potency, µM (series often up to 114 µM), for inactives: at the highest dose activity change, negative = inhibition, actives largely listed as inhibitors; 1.2% of 390,000 active; AID 588591; further: potency means the concentration at half of the fitted maximal effect; on the % scale 0 is the no-effect control and ±100 the full control effect
#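 Pol eta (10 nM) was preincubated with compounds for 15 min at room temperature, after which fluorescent replication substrate (50 nM final) was added to start the reaction. Fluorescence was read kinetically at 0 and 10 min.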
# Pol beta inh: inhibitors of human DNA polymerase beta. 1.3% of 340,000 active. Pol beta primer extension/strand displacement, fluorescence kinetic. Potency, µM (top dose mostly 114 µM), without a hit: top-dose activity change, negative = inhibition, most hits filed as inhibitors. P06746; further: potency means the concentration at half of the fitted maximal effect; on the % scale 0 is the no-effect control and ±100 the full control effect
#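 Human Pol beta at 10 nM; strand-displacement substrate 50 nM final. Compound exposure 15 min at room temperature before start, reaction 10 min at room temperature.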
# TbPGK inh: TbPGK inhibition, hit validation; TbPGK coupled GAPDH assay, Kinase-Glo luminescence; shares compounds with Pol kappa inh-1; 79% of 500 active; AID 686980; Potency, µM (series often up to 57.5 µM), inactives show at the top dose activity change, negative = inhibition, actives largely listed as inhibitors; further: potency means the concentration at half of the fitted maximal effect; on the % scale 0 is the no-effect control and ±100 the full control effect; nearly all actives have a fitted effect of over 65% in size
# POLI cherry-pick: Inhibitors of human DNA polymerase iota, confirmation; shares compounds with Pol kappa inh-1; Pol iota primer extension, TAMRA/BHQ fluorescence; Potency, µM, hits mostly inhibitors; 77% of 1,500 active; AID 720496; further: potency means the concentration at half of the fitted maximal effect
# Pol kappa inh-2: Pol kappa (human) inhibition, cherry-pick confirmation. shares compounds with Pol eta inh-1. purified Pol-kappa, fluorescent strand-displacement substrate. Potency, µM, usual class: inhibitors. 76% of 920 active. AID 720501; further: potency means the concentration at half of the fitted maximal effect
# Pol eta inh-2: confirmation of human DNA polymerase eta inhibitors. shares compounds with Pol eta inh-1. Pol eta primer extension, TAMRA/BHQ fluorescence, 10 min. Potency, µM, usual class: inhibitors. 64% of 2,600 active; further: potency means the concentration at half of the fitted maximal effect
# WRN helicase inh-2: confirmation of human WRN helicase inhibitors; WRN helicase DNA unwinding, fluorescence kinetic; 63% of 610 active; Potency, µM (top dose mostly 57.1 µM), inactives show at the highest dose activity, negative = inhibition, actives largely listed as inhibitors; shares compounds with WRN helicase inh-1; further: potency means the concentration at half of the fitted maximal effect; nearly all actives have a fitted effect of over 65% in size
# TO displacement: DNA binding via thiazole orange displacement; shares compounds with WRN helicase inh-1; thiazole orange DNA binding displacement, fluorescence; Potency, µM (series often up to 57.1 µM), inactives show at the top dose activity change, negative = inhibition, actives largely listed as inhibitors; 10% of 610 active; AID 720499;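 further: drop in dye fluorescence marks compound binding to DNA; potency means the concentration at half of the fitted maximal effect; on the % scale 0 is the no-effect control and ±100 the full control effect; nearly all actives have a fitted effect of over 60% in size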
# BLM counter: counter-screen for WRN helicase inhibitors: human BLM helicase inhibition. shares compounds with WRN helicase inh-1. Recombinant BLM helicase DNA unwinding, red fluorescence. Potency, µM (top dose mostly 57.1 µM), for the others: at the highest dose activity change, negative = inhibition, most hits filed as inhibitors. 60% of 610 active. AID 720503; further: potency means the concentration at half of the fitted maximal effect; nearly all actives have a fitted effect of over 60% in size
# Target sequence (P54132 whole entry, looked up): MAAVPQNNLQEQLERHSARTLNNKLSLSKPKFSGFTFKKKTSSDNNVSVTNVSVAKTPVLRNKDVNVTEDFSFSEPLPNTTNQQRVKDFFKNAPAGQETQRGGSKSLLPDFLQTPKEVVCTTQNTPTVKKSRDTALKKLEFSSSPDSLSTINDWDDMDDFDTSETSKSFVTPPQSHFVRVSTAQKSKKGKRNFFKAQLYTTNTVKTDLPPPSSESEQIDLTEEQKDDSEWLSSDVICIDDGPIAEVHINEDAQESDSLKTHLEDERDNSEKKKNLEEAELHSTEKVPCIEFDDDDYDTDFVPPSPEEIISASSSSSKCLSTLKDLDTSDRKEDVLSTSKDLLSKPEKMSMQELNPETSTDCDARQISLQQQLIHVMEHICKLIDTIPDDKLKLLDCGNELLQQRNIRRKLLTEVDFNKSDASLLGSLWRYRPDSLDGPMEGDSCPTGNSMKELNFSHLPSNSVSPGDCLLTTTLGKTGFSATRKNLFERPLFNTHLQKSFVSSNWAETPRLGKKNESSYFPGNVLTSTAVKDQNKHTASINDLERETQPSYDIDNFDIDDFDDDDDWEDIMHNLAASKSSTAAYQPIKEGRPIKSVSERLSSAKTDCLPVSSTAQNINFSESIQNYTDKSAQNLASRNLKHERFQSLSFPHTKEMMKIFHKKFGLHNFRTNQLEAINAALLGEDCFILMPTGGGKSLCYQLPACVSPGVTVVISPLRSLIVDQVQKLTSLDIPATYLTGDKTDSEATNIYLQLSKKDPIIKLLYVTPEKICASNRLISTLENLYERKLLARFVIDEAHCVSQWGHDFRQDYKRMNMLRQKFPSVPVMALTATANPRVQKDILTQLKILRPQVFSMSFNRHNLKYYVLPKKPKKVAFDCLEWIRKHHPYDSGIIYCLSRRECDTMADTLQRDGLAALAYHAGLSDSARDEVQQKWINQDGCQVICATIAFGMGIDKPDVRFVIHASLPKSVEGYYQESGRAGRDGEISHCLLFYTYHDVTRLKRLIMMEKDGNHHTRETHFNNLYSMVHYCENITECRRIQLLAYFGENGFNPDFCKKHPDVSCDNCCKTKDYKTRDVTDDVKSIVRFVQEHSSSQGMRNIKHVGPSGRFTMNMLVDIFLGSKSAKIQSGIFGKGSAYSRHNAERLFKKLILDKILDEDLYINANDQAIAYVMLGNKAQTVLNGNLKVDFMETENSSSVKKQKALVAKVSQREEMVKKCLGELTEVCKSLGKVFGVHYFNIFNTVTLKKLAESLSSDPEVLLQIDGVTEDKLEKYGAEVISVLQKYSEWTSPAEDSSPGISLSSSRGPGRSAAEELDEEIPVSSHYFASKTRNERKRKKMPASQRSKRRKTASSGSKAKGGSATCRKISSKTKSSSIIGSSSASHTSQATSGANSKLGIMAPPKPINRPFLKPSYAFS
# * = called active by the depositor; u = inconclusive; x = not tested or not shown; [ ] = remark or other dose. Unless noted, the call rests on the fitted dose curve; in most records, active means well fitted curve in the direction sought with a large enough effect; inconclusive means small, poorly fitted or top-dose-only effect, or another doubt; inactive means no such curve, though single readings can be large; an effect the other way counts as inactive or inconclusive.
SMILES,Pol kappa inh-1,PI5P4K alpha inh,POLI inh,WRN helicase inh-1,Pol eta inh-1,Pol beta inh,POLI cherry-pick,Pol eta inh-2,WRN helicase inh-2,TO displacement,BLM counter,others
Cc1cc(=O)n(Cc2ccc(Cl)cc2)c2c1c(C)nn2-c1ccccc1,23.9%,x,-6.2%,x,-10.6%,3.1%,x,x,x,x,x,
Cc1ccccc1C(=O)Nc1cccc(C(=O)OCc2cc(=O)n3nc(C4CC4)sc3n2)c1,-6.6%[60.1 µM],x,20.7%,x,-15.0%,17.6%,x,x,x,x,x,
O=C(CSc1nc2ccccc2n1CCc1ccccc1)c1ccc(O)c(O)c1,u,-88.7*,2.82µM*,7.94µM*,3.16µM*,0.501µM*,2.99*,3.01*,6.81µM*,17.1µM*,1.52µM*,TbPGK inh=1.46µM*
COc1ccc(S(=O)(=O)N(CC(=O)Nc2cccc(C)c2)c2ccc(C)cc2)cc1OC,-11.5%[60.1 µM],x,24.8%,x,-20.6%,5.9%,x,x,x,x,x,
O=C(COc1ccccc1C(=O)Nc1ccccc1)Nc1ccc2ccccc2c1,-5.4%,x,u,x,x,x,x,x,x,x,x,
CC(C)N1C(=O)S/C(=C/c2ccc(Sc3nc4ccccc4[nH]3)o2)C1=O,-24.1%,-4.7,7.9%,-20.8%,-19.6%,-25.9%,x,x,x,x,x,
Cc1cccc(N=C2NC(=O)/C(=C/C=C/c3ccco3)S2)c1C,14.1µM*,-79.8*,3.55µM*,31.6µM*,1.78µM*,2.51µM*,67*,26.9*,15.2µM*,27.1µM*,8.57µM*,
CCN1/C(=C/c2ccc3cc(C)ccc3[n+]2CC)Sc2cc(C)c(C)cc21,-22.4%,-13.0,87.1%,50.1µM*,u,14.1µM*,42.3*,75.7*,24.1µM*,21.5µM*,u,
CN1CCN(c2ccc(Nc3c4ccccc4nc4ccccc34)cc2)CC1,18.9µM*,x,x,x,x,x,42.3*,x,6.07µM*,7.64µM*,24.1µM*,Pol kappa inh-2=29.9*
O=C(Nc1ccc2nc(-c3ccc4nc[nH]c4c3)[nH]c2c1)c1cccs1,35.5µM*,u,1.12µM*,39.8µM*,20µM*,4.47µM*,u,u,21.5µM*,-17.3%,24.1µM*,
C=CCOC(=O)c1cc(-c2ccc(/C=C3\C(=O)NC(=O)C(C#N)=C3C)o2)ccc1Cl,28.2µM*,-27.2,u,10.6µM*,3.55µM*,12.6µM*,67*,30.1*,15.2µM*,u,6.81µM*,
O=C(O)c1cccc(-n2cccc2/C=C2/NC(=O)N(c3ccc(Cl)cc3)C2=O)c1,1.58µM*,-98.0*,u,3.16µM*,0.708µM*,0.355µM*,0.752*,1.35*,1.36µM*,u,0.171µM*,TbPGK inh=0.259µM*
Cc1cccc(C(=O)Nc2ccc(N3CC=C(c4ccccc4C)CC3)c(C(=O)O)c2)c1,-6.6%[60.1 µM],x,5.2%,x,-14.2%,2.3%,x,x,x,x,x,
COc1ccc(-c2nn(C)c3sc(C(=O)Nc4cc(OC)c(OC)c(OC)c4)cc23)cc1OC,50.1µM*,x,22.4µM*,x,39.8µM*,44.7µM*,37.7*,60.1*,9.61µM*,u,10.8µM*,
Cc1ccc2c(c1)N(C(=O)N1CCC(C(=O)NCc3cccs3)CC1)CC(C)O2 (stereo not given),0.9%,x,5.2%,x,-3.6%,-1.2%,x,x,x,x,x,
CCCCCNC(=O)C(c1ccncc1)n1c(=O)c(-c2ccco2)nc2ccccc21 (stereo not given),x,u,x,0.2%,x,x,x,x,x,x,x,
COc1cccc(Cn2nnc(C(=O)NCc3ccc(Cl)cc3Cl)c2N)c1,-1.7%,x,u,x,-8.4%,58.1%,x,x,x,x,x,
COc1ccc2[nH]c(=O)c(-c3noc(-c4ccccc4)n3)cc2c1,2.5%,-0.9,u,u,u,-49.1%,42.3*,67.5*,21.5µM*,45.1%,6.07µM*,
O=C(O)c1ccc(-n2cccc2/C=N\NC(=O)c2cc3cc(Br)ccc3o2)cc1,14.1µM*,-92.7*,7.08µM*,39.8µM*,3.16µM*,u,2.99*,5.36*,15.2µM*,-19.0%,5.41µM*,TbPGK inh=9.19µM*
C=CCN1C(=O)/C(=C2/Sc3ccccc3N2CCCS(=O)(=O)O)SC1=S,u,u,u,u,3.16µM*,44.7µM*,u,37.9*,21.5µM*,-5.4%,21.5µM*,
Clc1ccccc1OCCSc1nnc(-c2cccs2)o1,-6.9%,x,-0.4%,x,-11.1%,30.9%,x,x,x,x,x,
O=[N+]([O-])c1cc2ccccc2c(O)c1O,x,u,x,u,4.47µM*,x,11.9*,7.57*,12.1µM*,-9.9%,0.681µM*,Pol kappa inh-2=2.12*
Cc1cccc(C(=O)Oc2ccc(/C=N/NC(=O)c3cc(O)cc(O)c3)cc2)c1,50.1µM*,-76.7*,17.8µM*,35.5µM*,7.94µM*,7.08µM*,67*,33.8*,21.5µM*,u,13.6µM*,Pol kappa inh-2=15*
Cc1coc2c(C)c3oc(=O)c(CCC(=O)NCCN4CCOCC4)c(C)c3cc12,13.3%,0.5,51.1%,2.8%,-17.4%,26.1%,x,x,x,x,x,
Cc1cccc(OC(=O)c2cc(-c3ccc4c(c3)OCCO4)on2)c1C,2.7%,x,7.8%,x,-17.2%,9.4%,x,x,x,x,x,
CCc1ccc(NC(=O)Cn2c(=O)n(CCC(=O)NCCc3ccc(Cl)cc3)c(=O)c3ccccc32)cc1,4.1%,x,27.5%,x,-11.0%,5.5%,x,x,x,x,x,
COc1cccc(/C(O)=C2/C(=O)C(=O)N(Cc3cccnc3)C2c2ccco2)c1 (stereo not given),-8.4%,x,u,0.6%,0.5%,u,x,x,x,x,x,

# Screening results from PubChem.
